{
  "source": "PubChem BioAssay (NCI)",
  "note": "This is part of a sample that, as a whole, favours compounds with a hit. Of some 79,000 tested, about 15% had one in any assay. Values without a mark were called inactive. Active and inactive are the calls of the source. Rule as the data show it: active = growth inhibition above about 70%; inactive = the rest.",
  "data": [
    {"test": "NCI Yeast Anticancer Drug Screen. Data for the mlh1 rad18 strain (AID 175)", "conditions": "S. cerevisiae mlh1 rad18 strain growth inhibition; at 50.0 µM; hits give high values", "summary_of_the_method": "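Compound-treated yeast growth, normalised to vehicle controls. Strain bears defined DNA repair mutations.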", "values": [
      {"compound": "Clc1cccc[n+]1CCc1ccccc1", "growth inhibition": "44%"},
      {"compound": "COC(=O)c1c(C)ccc(C)c1C(=O)c1c(C)cc(C)cc1C", "growth inhibition": "4.1%"},
      {"compound": "O=C1c2ccccc2C(=O)N1CC1(C(=O)O)NCCS1(=O)=O", "note": "(stereo not given)", "growth inhibition": "10.1%"},
      {"compound": "CCN(CC)c1ccc2c(c1)Oc1cc(N(CC)CC)ccc1C2c1ccccc1C(=O)O", "growth inhibition": "-3.45%"},
      {"compound": "C[n+]1ccccc1C(O)C(O)c1cccc[n+]1C", "note": "(stereo not given)", "growth inhibition": "9.6%"},
      {"compound": "C(=NC12CC3CC(CC(C3)C1)C2)C1CCCCC1", "growth inhibition": "-2.5%"},
      {"compound": "CCCCCCCc1cc(OC(=O)c2c(C)cc(OC)cc2O)cc(O)c1C(=O)O", "growth inhibition": "16.8%"},
      {"compound": "Cc1cccc(C)c1NC(=O)Nc1cccc(O)c1", "growth inhibition": "26.4%"},
      {"compound": "CC(C)(C)OC(=O)NCC(O)CNC(=O)OC(C)(C)C", "growth inhibition": "-24.6%"},
      {"compound": "NC(=O)N/N=C/c1ccc(Cl)cc1Cl", "growth inhibition": "-13.6%"},
      {"compound": "CCN(CC)CCCNc1c2c(nc3ccc(Cl)cc13)CCCC2", "growth inhibition": "2.75%"},
      {"compound": "Cc1ccc(S(=O)(=O)CC(=O)NC(N)=O)cc1", "growth inhibition": "-7.3%"},
      {"compound": "NC(N)=NC(=S)Nc1ccc(Cl)cc1", "growth inhibition": "31.1%"},
      {"compound": "O=NN(CCOS(=O)(=O)c1ccc(Br)cc1)C(=O)NC1CCCCC1", "growth inhibition": "25.2%"},
      {"compound": "CC1COC(c2cc3c(cc2Cl)OCO3)O1", "note": "(stereo not given)", "growth inhibition": "-0.4%"},
      {"compound": "Cc1cc(C)n(/N=C/c2ccccc2[N+](=O)[O-])c(=O)c1C#N", "growth inhibition": "-6.85%"},
      {"compound": "Cc1cc(C)c(-c2c(C)cc(C)c([N+](=O)[O-])c2C)c(C)c1N", "growth inhibition": "97.8% (active)"},
      {"compound": "c1ccc2cc3c(cc2c1)[nH]c1ccccc13", "growth inhibition": "14.8%"},
      {"compound": "CN(C)C(=O)C1C2CCCC(CC2)C1C(=O)N(C)C", "note": "(stereo not given)", "growth inhibition": "20.2%"},
      {"compound": "N#CCN(CCc1ccccc1)CCc1ccccc1", "growth inhibition": "34.1%"},
      {"compound": "Cc1nc(-c2nc(C(=O)NCCC[S+](C)C)cs2)cs1", "growth inhibition": "-0.2%"},
      {"compound": "O=c1[nH]c(Nc2cccc(CO)c2)nc2nc[nH]c12", "growth inhibition": "-26.4%"},
      {"compound": "CCn1c2ccccc2c2c(-c3ccccc3)cc3c(c21)C(=O)N(c1ccccc1)C3=O", "growth inhibition": "-9.9%"},
      {"compound": "C=C(C#N)C1OCC2OC(C)(C)OC21", "note": "(stereo not given)", "growth inhibition": "-25.9%"},
      {"compound": "COc1ccc(OC)c(/C=C/C2=C(C)C(=O)CC(c3cc(OC)ccc3OC)C2C)c1", "note": "(stereo not given)", "growth inhibition": "4.3%"},
      {"compound": "CC(=O)OC1[C@H](OC(C)=O)C2=C(C)[C@@H](OC(C)=O)C[C@@]2(C(C)(C)O)[C@@H](OC(C)=O)[C@H]2[C@@]1(C)[C@@H](OC(C)=O)CC(OC(C)=O)[C@]21CO1", "note": "(stereo not given in full)", "growth inhibition": "-59%"},
      {"compound": "O=C1c2ccccc2-c2nc(-c3cccs3)cc3c2c1nc1ccccc13", "growth inhibition": "36.2%"},
      {"compound": "Cc1ccccc1NC(=O)C(=O)CC(=O)c1sc(Nc2ccccc2[N+](=O)[O-])nc1C", "growth inhibition": "-2.9%"},
      {"compound": "CC(C)CCC[C@@H](C)[C@H]1CC[C@H]2[C@@H]3CC[C@H]4C[C@@H](CCC=C(c5cc(Cl)c(O)c(C(=O)O)c5)c5cc(Cl)c(O)c(C(=O)O)c5)CC[C@]4(C)[C@H]3CC[C@]12C", "growth inhibition": "-1.75%"},
      {"compound": "Cc1cc(Cl)c(Cl)cc1NC(=O)c1c(Br)c(Br)c(Br)c(Br)c1C(=O)O", "growth inhibition": "28.4%"},
      {"compound": "COC(=O)CCSSCCC(=O)OC", "growth inhibition": "24.9%"},
      {"compound": "CCc1cc2c(c3c1CCC3=O)CC1(Cc3ccc(C)cc3C1)C2", "note": "(stereo not given)", "growth inhibition": "-44.7%"},
      {"compound": "COC(=S)OC1CC(n2cnc3c(N)ncnc32)OC1CO[Si](C)(C)C(C)(C)C", "note": "(stereo not given)", "growth inhibition": "4.9%"},
      {"compound": "Clc1cccc2nsnc12", "growth inhibition": "6.1%"},
      {"compound": "COC(=O)CCC(N)C(=O)NC(Cc1ccccc1)C(=O)NC(C)C(=O)NC1C(O)OC(CO)C(O)C1O", "note": "(stereo not given)", "growth inhibition": "-5.6%"},
      {"compound": "O=C(Nc1ccccc1-c1n[nH]c(=S)[nH]c1=O)C(F)(F)F", "growth inhibition": "30.8%"},
      {"compound": "c1ccc(SC2CCSc3ccccc3C2Sc2ccccc2)cc1", "note": "(stereo not given)", "growth inhibition": "11.2%"},
      {"compound": "CCOC(SCC)C(O)C(O)C(O)C(O)CO", "note": "(stereo not given)", "growth inhibition": "-21.6%"},
      {"compound": "COc1ccc(/C(C)=N/NC(N)=S)cc1OC", "growth inhibition": "3.45%"},
      {"compound": "NC1CC(=O)c2c(Cl)sc(Cl)c21", "note": "(stereo not given)", "growth inhibition": "1.15%"}
    ]}
  ]
}
